Data on 27 molecules can be found in PubChem BioAssay (NCATS).

Inconclusive results are not listed. Unmarked numbers belong to inactive results. The source made the active and inactive calls. Calls follow the shape of the dose curve; as a rule, active = well fitted cell-killing curve with a large enough effect; inconclusive = small, poorly fitted or top-dose-only effect, or effect the other way; inactive = flat fitted curve, though single readings scatter. Where a SMILES comes first, the peptide text is derived from it. [ ]: non-standard residue; d: D form. ξ: configuration not given here. ξPhe(βξ-Me) = CC(c1ccccc1)C(N)C(=O)O; GABA = NCCCC(=O)O
% is scaled to controls: 0 for no effect and ±100 for the full control effect; potency is read from the fitted curve at half-maximal effect.

The experiment has as its system CASKI. The experiment in a line: Primary qHTS to identify gynecologic anti-cancer compounds using libraries of approved drugs and bioactive compounds (AID 1345084). Also: nearly all actives have a fitted effect of over 55% in size. Particulars: Gynecologic cancer cell panel viability, ATPlite luminescence, 48 h; series mostly up to 57.5 µM; activity change, negative = cytotoxicity: at the top concentration. The method in brief:
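Cytotoxicity screen measuring ATP content by luciferase luminescence. Each compound is applied at five concentrations for 48 h at 37 C with 5% CO2.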
Regarding `COC(=O)C1C(CC(C)=O)C=CC(O)C12Oc1cc(C)cc(O)c1C2=O` (configuration not stated), the “activity change, negative = cytotoxicity” value was 3.62% [at 38.5 µM].

In the case of `CC1(C)CCC[C@@]2(C)[C@H]1[C@H](O)C=C1COC(=O)[C@@]12O`, the “activity change, negative = cytotoxicity” value was 0.811%.

Regarding `O=C(O)Cc1nn(Cc2nc3cc(C(F)(F)F)ccc3s2)c(=O)c2nccnc12`, the “activity change, negative = cytotoxicity” value was -0.36%.

In the case of `CC1CCC2(C(=O)OC3OC(CO)C(O)C(O)C3O)CCC3(C(=O)O)C(=CCC4C5(C)CCC(OC6OC(C)C(O)C(O)C6O)C(C)(C)C5CCC43C)C2C1C` (configuration not stated), the “activity change, negative = cytotoxicity” value is -3.23% [at 25.3 µM].

Take `CC(CO[C@@H]1O[C@H](COC(=O)/C=C/c2ccc(O)c(O)c2)[C@@H](O)[C@H](O)[C@H]1O)C1(O)COC(=O)C1` (some centres not stated): the “activity change, negative = cytotoxicity” value is 21.9% [at 25.3 µM].

`CCCCN(CCCC)C(=O)CN1C[C@H](c2ccc3c(c2)OCO3)[C@@H](C(=O)O)[C@@H]1c1ccc(OC)cc1`: the “activity change, negative = cytotoxicity” value is 4.17%.

For the molecule `CC(C)C(=O)O[C@@H]1[C@@H](O)[C@@H](O[C@H]2O[C@H](CO)[C@@H](O)[C@H](O)[C@H]2O)O[C@H](CO)[C@H]1O`, the “activity change, negative = cytotoxicity” value was -5.4% [at 25.3 µM].

With `CC1(C)CC[C@]2(C(=O)O)CC[C@]3(C)C(=CCC4[C@@]5(C)CCC(O[C@@H]6OC[C@H](O)[C@H](O)[C@H]6O[C@@H]6O[C@H](CO)[C@@H](O)[C@H](O)[C@H]6O)[C@@](C)(CO)C5CC[C@]43C)[C@@H]2C1` (some centres not stated), the “activity change, negative = cytotoxicity” value was 7.36% [at 25.3 µM].

Consider `CCc1c(CC(N)=O)c2cc(OCCCP(=O)(O)O)ccc2n1Cc1ccccc1`, for which the “activity change, negative = cytotoxicity” value was 20.8%.

In the case of `COc1ccc(C[C@H](N)C(=O)N[C@H]2[C@@H](O)[C@H](n3cnc4c(N(C)C)ncnc43)O[C@@H]2CO)cc1`, the Potency was 1.58 µM (active).

With `COC(=O)C1=CO[C@@H](O[C@@H]2O[C@H](CO)[C@@H](O)[C@H](O)[C@H]2O)[C@@H]2[C@@H](C(=O)OC)[C@@H](O)C(O)[C@H]12` (some centres not stated), the “activity change, negative = cytotoxicity” value was 10% [at 25.3 µM].

Take `CC(C)CC1NC(=O)C(C(C)c2ccccc2)NC(=O)C(C(C)C)NC(=O)C(C)NC(=O)CCCNC(=O)C(Cc2c[nH]c3ccccc23)NC(=O)C(C)NC1=O` (stereo not drawn) (cyclo([GABA]AV[ξPhe(βξ-Me)]LAW); configuration not given here): the “activity change, negative = cytotoxicity” value is 4.7% [at 25.3 µM].

As to `C=C1CCC2C(C)(C)C(O)CCC2(C)C1CCC(C)CCOC(=O)CCC(=O)O` (configuration not stated), the “activity change, negative = cytotoxicity” value was 12% [at 25.3 µM].

Consider `COc1cc(C)c(C(=O)O[C@H]2[C@@H](O)[C@H](n3ccc(=O)[nH]c3=O)O[C@@H]2CO)c(OC)c1`, for which the “activity change, negative = cytotoxicity” value was -1.33% [at 25.3 µM].

`COC(=O)C1=COC(O[C@@H]2O[C@H](CO)[C@@H](O)[C@H](O)[C@H]2O)/C(=C\COC(=O)c2ccc(OC3OC(CO)C(O)C(O)C3O)c(OC)c2)C1CC(=O)OCCc1ccc(O)cc1` (some centres not stated): the activity change, negative = cytotoxicity is 3.94% [at 11.6 µM].

`COc1cc(CC(COC2OC(CO)C(O)C(O)C2O)c2cc(/C=C/CO)cc(OC)c2O)ccc1O` (configuration not stated): the “activity change, negative = cytotoxicity” value was 24.1% [at 25.3 µM].

`CC1(C)C[C@H]2C3=CCC4[C@@]5(C)CC[C@H](O[C@H]6O[C@H](C(=O)O)[C@@H](O)[C@H](O)[C@H]6O[C@H]6O[C@H](CO)[C@@H](O)[C@H](O)[C@H]6O[C@@H]6O[C@H](CO)[C@@H](O)[C@H](O)[C@H]6O)[C@](C)(CO)C5CC[C@@]4(C)[C@]3(C)CC[C@@]2(C)[C@H](O[C@@H]2OC[C@H](O)[C@H](OC3O[C@H](CO)[C@@H](O)[C@H](O)[C@H]3O)[C@H]2O)[C@@H]1O` (some centres not stated): the activity change, negative = cytotoxicity was -2.3% [at 6.55 µM].

Take `O=C1N(CC2CCCCN2)CCN1c1ccccc1` (configuration not stated): the “activity change, negative = cytotoxicity” value was 0.506%.

On to `CCCOc1ccn2c(C(C)=O)cc(-c3ccccc3S(C)(=O)=O)c2c1`, for which the “activity change, negative = cytotoxicity” value is 5.16%.

`COc1cc(/C=C/C(=O)O[C@H]2[C@H](O)[C@@H](CO)O[C@@]2(CO)O[C@H]2O[C@H](COC(=O)c3ccc(O)cc3)[C@@H](O)[C@H](O)[C@H]2O)cc(OC)c1OC`: the “activity change, negative = cytotoxicity” value was -1.12% [at 25.3 µM].

Take `OC[C@H]1O[C@@H](n2cnc3c2NC=NC[C@H]3O)C[C@@H]1O`: the “activity change, negative = cytotoxicity” value is 6.33%.

With `CNc1nc(Nc2cnn([C@H]3CCN(C4COC4)C[C@@H]3F)c2Cl)ncc1C(F)(F)F`, the “activity change, negative = cytotoxicity” value is 8.29%.

For `CCCCS(=O)(=O)Nc1ncnc(OCCOc2ncc(Br)cn2)c1-c1ccc(Br)cc1`, the “activity change, negative = cytotoxicity” value was 8.17%.

In the case of `CC/C=C/CC1=C(CCCCCCCC(=O)O)CCC1=O`, the “activity change, negative = cytotoxicity” value was 0.294%.

For the molecule `C[C@@H]1O[C@@H](OC[C@H]2O[C@@H](OCCc3ccccc3)[C@H](O)[C@@H](O)[C@@H]2O)[C@H](O)[C@H](O)[C@H]1O`, the “activity change, negative = cytotoxicity” value is -24.2% [at 25.3 µM].

On to `C=C[C@](C)(CC/C=C(\C)C(=O)O)O[C@@H]1OC[C@H](O)[C@H](O)[C@H]1O`, for which the “activity change, negative = cytotoxicity” value was 20.5% [at 38.5 µM].

Turning to `FC(F)(F)c1cc(C(F)(F)F)c2ccc3nc(-c4nnco4)cn3c2n1`, the “activity change, negative = cytotoxicity” value was 1.76%.
